This note sets out measurements from PubChem BioAssay AID1259336 (Sattelle Laboratory, UCL Respiratory, Division of Medicine, …, 2017).

The structures appear in SMILES notation. Unmarked numbers belong to inactive results. Rule as the data show it: active = log2 fold change growth below about -1.8; inactive = the rest.

This test in a line: C. elegans growth inhibition, whole organism, log2 fold change (AID 1259336).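 Also: growth scored by imaging after five days at 20 °C.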 The following applies: anthelmintic screen, stronger effect = lower value.
As to `CNC(=O)c1cc(S(=O)(=O)N2CCN(c3ccccn3)CC2)cs1`, the log2 fold change growth was -0.156. `CCOc1ccc2cc(-c3nn(C(C)(C)C)c(N)c3C(N)=O)cnc2c1`: the log2 fold change growth is -0.647. Consider `CC[C@@H]([C@H](C)O)n1ncn(-c2ccc(N3CCN(c4ccc(OC[C@@H]5CO[C@@](Cn6cncn6)(c6ccc(F)cc6F)C5)cc4)CC3)cc2)c1=O`, for which the log2 fold change growth is -1.34.

`CCC(=O)Nc1ccccc1C(=O)Nc1ccccn1`: the log2 fold change growth was 0.194. With `CC(=O)Nc1ccc(NC(=O)c2cc(-c3cc(Cl)ccc3O)n[nH]2)cc1`, the log2 fold change growth is 0.254.

Turning to `CS(=O)(=O)c1ccc(C(=O)N(C[C@H]2CCCO2)c2nc3ccccc3s2)cc1[N+](=O)[O-]`, the log2 fold change growth was 0.211. On to `CCCn1c(NC(=O)c2ccc3ccccc3n2)nc2ccccc21`, for which the log2 fold change growth was -0.0431. Turning to `O=C(Nc1ccccc1-c1nc2c(C(=O)O)cccc2o1)c1ccccc1`, the log2 fold change growth was -0.0236. As to `COc1ccc(-c2cc(NC(=O)c3ccc(F)cc3Cl)ccc2OC)cc1`, the log2 fold change growth was 0.039. In the case of `CC(=O)N(CCN(C(=O)c1ccc(F)cc1)c1ccccc1)c1ccccc1` it was 0.382; in that of `Nc1ncc(-c2cn[nH]c2)cc1-c1nc2ncc(Cl)cc2[nH]1`, -0.454; in that of `Cc1ccc2c(c1C)NC(=O)[C@]21NN=C(c2ccccc2)S1`, -0.355. As for `C[C@H]1COc2c(N3CCN(C)CC3)c(F)cc3c(=O)c(C(=O)O)cn1c23`, the log2 fold change growth was 0.473. On to `CCS(=O)(=O)N(Cc1ccco1)Cc1cc2ccc(C)cc2[nH]c1=O`, for which the log2 fold change growth was 0.443.
